PubChem BioAssay (EPA / NIEHS)
Records with an inconclusive call do not appear. Calls of active or inactive are those of the source. How the source made its calls, unless noted: active means hit-call score of the fitted dose curve at least 0.9, where 1 is the maximum; inactive means score below 0.9.

Assays:
[1] = BSK_SAg_PBMCCytotoxicity: PBMC Cytotoxicity Assessment in the BioMAP Diversity Plus: SAg Assay (AID 2283093); details: primary human HUVEC with PBMC;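 further: PBMC viability measured as Alamar Blue reduction fluorescence at 546/580 nm; fitted both ways against DMSO so a hit may be loss or gain of signal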;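 on AC50: PBMC superantigen activated with SEB plus TSST-1 one hour after compound addition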
Method in brief: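 HUVEC/PBMC co-culture; PBMC exposed to chemical 1 h before SEB and TSST-1 activation (20 ng/mL each), incubated 90 h, then Alamar Blue 6 h, fluorescence 546/580 nm. Bidirectional fit versus DMSO baseline.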

[2] = read-out: Interleukin-8 (IL8), CXCL8 (gene 3576); experiment: BSK_SAg_IL8: BioMAP Diversity Plus: SAg Assay for Interleukin-8 (IL8) Biomarker Activity (AID 2283094); details: primary human HUVEC with PBMC; actives raise or lower the signal
Method in brief: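 ELISA read-out of IL-8 in a primary human vascular co-culture (umbilical vein endothelium plus PBMC), taken 24 h after compound addition. Values derive from bidirectional fits against DMSO negative controls.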

[3] = BSK_SAg_Proliferation: Cell Proliferation Assessment in the BioMAP Diversity Plus: SAg Assay (AID 2283095); details: primary human HUVEC with PBMC;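 further: relative cell number as total protein by SRB absorbance in sub-confluent culture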
Method in brief: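 Cells (endothelium plus PBMC, human primary) were dosed with chemical, cultured 96 h, fixed in 10% TCA and stained with 0.1% SRB. Absorbance at 560 nm gave relative protein, fitted bidirectionally relative to DMSO.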

[4] = BSK_SAg_SRB: Viability Assessment in the BioMAP Diversity Plus: SAg Assay (AID 2283096); details: primary human HUVEC with PBMC;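 further: cells read one day after compound addition; hits may be either gain or loss of signal compared with DMSO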
Method in brief: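 Human umbilical vein endothelial cells co-cultured with PBMC, read 24 h after compound dosing. Total protein measured by sulforhodamine B staining (0.1% SRB after 10% TCA fixation, absorbance 560 nm); bidirectional fit versus DMSO baseline.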

[5] = target: human CYP1A1, CYP1A1 (gene 1543) (UniProt P04798); experiment: NVS_ADME_hCYP1A1: NovaScreen (NVS) CYP450-related Enzyme Activity (ADME) Assay for human CYP1A1 (AID 2283100; active means hit-call score of the fitted dose curve at least 0.9, where 1 is the maximum)
Method in brief: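 Recombinant hCYP1A1 + fluorogenic substrate, cell-free; 1 h; fluorescence read. Single-point 10 uM (duplicate) → concentration series, max 20 uM. Acetonitrile negative control.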

[6] = target: human CYP2B6, CYP2B6 (gene 1555) (UniProt P20813); experiment: NVS_ADME_hCYP2B6: NovaScreen (NVS) CYP450-related Enzyme Activity (ADME) Assay for human CYP2B6 (AID 2283101; active means hit-call score of the fitted dose curve at least 0.9, where 1 is the maximum)
Method in brief: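 Compounds were first screened in duplicate at 10 uM against recombinant enzyme, with the fluorescent product measured after 1 hour. Active compounds were retested over a concentration series. Loss of fluorescence versus acetonitrile control was scored as reduced enzyme activity.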

[7] = target: human CYP1A2, CYP1A2 (gene 1544) (UniProt P05177); experiment: NVS_ADME_hCYP1A2: NovaScreen (NVS) CYP450-related Enzyme Activity (ADME) Assay for human CYP1A2 (AID 2283102; active means hit-call score of the fitted dose curve at least 0.9, where 1 is the maximum;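 further: potency for inhibition since loss of fluorescence marks reduced CYP1A2 activity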)
Method in brief: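 rec. hCYP1A2 (insect cells), cell-free; fluorogenic substrate; 0.5 h; FI read. Baseline = acetonitrile; signal loss = inhibition. 10 uM duplicate primary → conc. series for actives.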

[8] = target: human CYP2C9, CYP2C9 (gene 1559) (UniProt P11712); experiment: NVS_ADME_hCYP2C9: NovaScreen (NVS) CYP450-related Enzyme Activity (ADME) Assay for human CYP2C9 (AID 2283108; active means hit-call score of the fitted dose curve at least 0.9, where 1 is the maximum)
Method in brief: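 Recombinant human CYP2C9 expressed in SF9 cells, fluorogenic substrate, fluorescence read 0.75 h after dosing. Chemicals first run in duplicate at 10 uM, with actives followed in concentration series; loss of signal versus acetonitrile baseline.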

[9] = target: Cytochrome P450 2C19 (Homo sapiens) (UniProt P33261); experiment: NVS_ADME_hCYP2C19: NovaScreen (NVS) CYP450-related Enzyme Activity (ADME) Assay for human CYP2C19 (AID 2283113; active means hit-call score of the fitted dose curve at least 0.9, where 1 is the maximum;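 on AC50: potency for inhibition seen as loss of fluorescent signal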)
Method in brief: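 Fluorescence intensity was measured 1 hour after chemicals were added to insect-cell-derived recombinant CYP2C19 with fluorogenic substrate. Decreased signal versus acetonitrile control was taken as reduced enzyme activity; initial testing used 10 uM in duplicate.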

[10] = target: human CYP2A6, CYP2A6 (gene 1548) (UniProt P11509); experiment: NVS_ADME_hCYP2A6: NovaScreen (NVS) CYP450-related Enzyme Activity (ADME) Assay for human CYP2A6 (AID 2283099; active means hit-call score of the fitted dose curve at least 0.9, where 1 is the maximum)
Method in brief: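 Fluorescent substrate turnover by recombinant CYP2A6 (insect cell source), 0.5 h read. Screen: 10 uM, duplicate; threshold hits (e.g. 30% inhibition) → singleton concentration-response, top 20 uM. Positive and negative controls on every plate.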

[11] = target: human CYP2D6, CYP2D6 (gene 1565) (UniProt P10635); experiment: NVS_ADME_hCYP2D6: NovaScreen (NVS) CYP450-related Enzyme Activity (ADME) Assay for human CYP2D6 (AID 2283107; active means hit-call score of the fitted dose curve at least 0.9, where 1 is the maximum)
Method in brief: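 Insect-cell recombinant enzyme + fluorogenic substrate, cell-free; 1 h incubation; fluorescence intensity readout. Acetonitrile = neg. ctrl/baseline. Single-point 10 uM, duplicate; follow-up concentration series.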

[12] = target: Cytochrome P450 3A4 (Homo sapiens) (UniProt P08684); experiment: NVS_ADME_hCYP3A4: NovaScreen (NVS) CYP450-related Enzyme Activity (ADME) Assay for human CYP3A4 (AID 2283110; active means hit-call score of the fitted dose curve at least 0.9, where 1 is the maximum)
Method in brief: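 Cell-free recombinant enzyme expressed in insect cells; fluorescent substrate turnover read after 0.33 h, acetonitrile as negative control. Primary screen in duplicate at 10 uM, actives then tested in concentration series.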

[13] = target: human Caspase 5 (CASP5), CASP5 (gene 838) (UniProt P51878); experiment: NVS_ENZ_hCASP5: NovaScreen (NVS) Enzymatic Assay for human Caspase 5 (CASP5) (AID 2283137; active means hit-call score of the fitted dose curve at least 0.9, where 1 is the maximum)
Method in brief: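 E. coli-derived enzyme, cell-free, 2 h incubation, fluorescence intensity. 25 uM duplicate single-point; hits → concentration series to 50 uM. DMSO baseline, positive/negative controls on every plate.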

[14] = target: human Beta-secretase (BACE), BACE1 (gene 23621) (UniProt P56817); experiment: NVS_ENZ_hBACE: NovaScreen (NVS) Enzymatic Assay for human Beta-secretase (BACE) (AID 2283140; active means hit-call score of the fitted dose curve at least 0.9, where 1 is the maximum;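 further: hits are inhibitors that reduce fluorescent substrate signal versus DMSO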)
Method in brief: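 Compounds were first tested in duplicate at 25 uM, then actives in concentration series, against recombinant BACE1 from SF9 cells. Enzyme activity was measured by fluorescence intensity 1 hour after dosing, with DMSO as negative control.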

[15] = target: human CYP19A1, CYP19A1 (gene 1588) (UniProt P11511); experiment: NVS_ADME_hCYP19A1: NovaScreen (NVS) CYP450-related Enzyme Activity (ADME) Assay for human CYP19A1 (AID 2283098; active means hit-call score of the fitted dose curve at least 0.9, where 1 is the maximum;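 further: potency for inhibitors seen as loss of fluorescent enzyme signal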)
Method in brief: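 Recombinant enzyme in a cell-free format, read 0.5 h after dosing by fluorescence from a fluorogenic substrate. Loss of signal was fitted against acetonitrile as baseline. Primary screen in duplicate at 10 uM, actives then tested in concentration series.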

[16] = target: human Caspase 4 (CASP4), CASP4 (gene 837) (UniProt P49662); experiment: NVS_ENZ_hCASP4: NovaScreen (NVS) Enzymatic Assay for human Caspase 4 (CASP4) (AID 2283143; active means hit-call score of the fitted dose curve at least 0.9, where 1 is the maximum)
Method in brief: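 The cell-free assay used E. coli-expressed enzyme with a fluorogenic substrate, read 2 h after dosing. Signal loss was scored versus DMSO. Screening was in duplicate at 25 uM, then singleton concentration-response up to 50 uM.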

[17] = target: human AKT serine/threonine Kinase 2 (AKT2), AKT2 (gene 208) (UniProt P31751); experiment: NVS_ENZ_hAKT2: NovaScreen (NVS) Enzymatic Assay for human AKT serine/threonine Kinase 2 (AKT2) (AID 2283141; active means hit-call score of the fitted dose curve at least 0.9, where 1 is the maximum)
Method in brief: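 Cell-free fluorescence/electrophoretic mobility shift readout of recombinant human AKT2 activity, 1 h after chemical dosing. Duplicate primary screen at 25 uM, then singleton concentration-response up to 50 uM; loss of signal versus DMSO baseline.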

Measured: AC50

Sequence of human CYP1A1, CYP1A1 (gene 1543) (P04798 whole entry, looked up): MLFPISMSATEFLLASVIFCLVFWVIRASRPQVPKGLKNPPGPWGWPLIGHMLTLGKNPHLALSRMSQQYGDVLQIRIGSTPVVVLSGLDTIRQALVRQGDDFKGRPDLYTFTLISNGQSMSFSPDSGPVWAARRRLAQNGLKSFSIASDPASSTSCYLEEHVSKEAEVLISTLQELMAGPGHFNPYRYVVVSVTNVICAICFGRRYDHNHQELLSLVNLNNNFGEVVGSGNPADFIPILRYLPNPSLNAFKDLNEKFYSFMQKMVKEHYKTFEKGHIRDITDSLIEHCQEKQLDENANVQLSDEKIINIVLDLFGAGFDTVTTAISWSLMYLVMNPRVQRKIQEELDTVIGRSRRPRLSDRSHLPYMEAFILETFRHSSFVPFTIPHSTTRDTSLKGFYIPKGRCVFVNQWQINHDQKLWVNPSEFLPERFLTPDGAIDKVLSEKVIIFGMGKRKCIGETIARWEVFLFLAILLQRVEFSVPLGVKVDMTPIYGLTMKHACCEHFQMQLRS
Sequence of human CYP1A2, CYP1A2 (gene 1544) (P05177 whole entry, looked up): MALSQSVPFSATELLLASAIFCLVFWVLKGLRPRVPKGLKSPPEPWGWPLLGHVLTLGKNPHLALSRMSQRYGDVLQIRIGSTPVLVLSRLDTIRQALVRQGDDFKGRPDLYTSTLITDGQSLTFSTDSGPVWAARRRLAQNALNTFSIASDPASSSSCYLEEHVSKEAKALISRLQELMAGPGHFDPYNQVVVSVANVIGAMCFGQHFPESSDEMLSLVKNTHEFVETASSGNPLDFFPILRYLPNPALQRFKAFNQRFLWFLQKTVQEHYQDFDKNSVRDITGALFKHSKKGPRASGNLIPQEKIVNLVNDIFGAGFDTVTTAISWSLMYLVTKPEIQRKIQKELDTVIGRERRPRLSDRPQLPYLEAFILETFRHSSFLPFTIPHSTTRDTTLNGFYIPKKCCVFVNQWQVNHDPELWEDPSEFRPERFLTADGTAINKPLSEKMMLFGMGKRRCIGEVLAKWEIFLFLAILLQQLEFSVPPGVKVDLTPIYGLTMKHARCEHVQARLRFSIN
Sequence of human CYP2C9, CYP2C9 (gene 1559) (P11712 whole entry, looked up): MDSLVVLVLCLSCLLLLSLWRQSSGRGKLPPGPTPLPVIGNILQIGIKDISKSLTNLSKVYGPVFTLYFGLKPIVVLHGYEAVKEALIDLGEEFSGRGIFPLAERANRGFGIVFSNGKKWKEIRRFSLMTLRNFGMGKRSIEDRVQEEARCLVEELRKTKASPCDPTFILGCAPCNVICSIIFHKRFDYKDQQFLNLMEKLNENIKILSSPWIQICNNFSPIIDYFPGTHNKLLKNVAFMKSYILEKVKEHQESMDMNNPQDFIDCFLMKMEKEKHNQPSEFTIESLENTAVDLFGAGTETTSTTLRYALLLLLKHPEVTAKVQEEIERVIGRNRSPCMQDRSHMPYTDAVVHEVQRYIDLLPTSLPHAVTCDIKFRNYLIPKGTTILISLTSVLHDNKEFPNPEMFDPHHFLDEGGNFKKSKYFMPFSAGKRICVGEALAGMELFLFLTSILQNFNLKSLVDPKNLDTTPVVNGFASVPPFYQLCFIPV
Sequence of human CYP2B6, CYP2B6 (gene 1555) (P20813 whole entry, looked up): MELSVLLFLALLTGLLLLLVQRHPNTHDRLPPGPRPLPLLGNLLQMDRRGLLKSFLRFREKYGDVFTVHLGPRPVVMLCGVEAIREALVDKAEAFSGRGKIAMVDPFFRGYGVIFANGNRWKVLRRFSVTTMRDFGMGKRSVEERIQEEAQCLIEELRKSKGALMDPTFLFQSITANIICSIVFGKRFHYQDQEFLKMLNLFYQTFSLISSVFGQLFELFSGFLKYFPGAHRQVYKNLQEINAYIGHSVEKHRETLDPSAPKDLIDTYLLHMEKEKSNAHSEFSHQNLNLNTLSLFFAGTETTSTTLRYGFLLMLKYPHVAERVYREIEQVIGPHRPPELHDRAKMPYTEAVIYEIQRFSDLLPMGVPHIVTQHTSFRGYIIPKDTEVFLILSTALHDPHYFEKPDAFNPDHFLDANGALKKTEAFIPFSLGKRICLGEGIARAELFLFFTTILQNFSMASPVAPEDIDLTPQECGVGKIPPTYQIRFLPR
Sequence of Cytochrome P450 3A4 (Homo sapiens) (P08684 whole entry, looked up): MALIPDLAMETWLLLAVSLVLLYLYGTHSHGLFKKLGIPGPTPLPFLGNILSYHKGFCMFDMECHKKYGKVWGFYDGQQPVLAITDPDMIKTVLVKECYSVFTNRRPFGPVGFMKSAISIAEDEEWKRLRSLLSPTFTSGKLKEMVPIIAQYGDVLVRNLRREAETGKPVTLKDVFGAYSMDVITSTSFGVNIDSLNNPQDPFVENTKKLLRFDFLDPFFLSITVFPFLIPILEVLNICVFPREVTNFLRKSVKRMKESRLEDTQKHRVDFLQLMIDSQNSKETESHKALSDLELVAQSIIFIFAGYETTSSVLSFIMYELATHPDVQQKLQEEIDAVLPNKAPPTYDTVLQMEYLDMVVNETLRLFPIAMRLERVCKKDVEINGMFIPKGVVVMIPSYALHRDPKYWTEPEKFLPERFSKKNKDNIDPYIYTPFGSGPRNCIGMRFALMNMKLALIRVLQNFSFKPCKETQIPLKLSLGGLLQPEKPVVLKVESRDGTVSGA
Sequence of human Caspase 5 (CASP5), CASP5 (gene 838) (P51878 whole entry, looked up): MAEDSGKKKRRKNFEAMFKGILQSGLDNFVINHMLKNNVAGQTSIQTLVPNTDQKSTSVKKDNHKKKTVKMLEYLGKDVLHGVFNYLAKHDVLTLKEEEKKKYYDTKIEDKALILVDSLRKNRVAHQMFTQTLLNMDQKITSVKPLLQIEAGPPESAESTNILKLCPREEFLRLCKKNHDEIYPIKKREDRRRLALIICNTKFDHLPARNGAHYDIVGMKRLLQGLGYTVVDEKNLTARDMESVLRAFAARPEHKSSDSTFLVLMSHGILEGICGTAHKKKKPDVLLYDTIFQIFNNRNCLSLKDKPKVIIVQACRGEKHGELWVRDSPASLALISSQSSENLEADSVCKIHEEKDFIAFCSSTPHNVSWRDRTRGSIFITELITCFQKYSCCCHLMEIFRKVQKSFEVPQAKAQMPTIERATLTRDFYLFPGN
Sequence of human CYP19A1, CYP19A1 (gene 1588) (P11511 whole entry, looked up): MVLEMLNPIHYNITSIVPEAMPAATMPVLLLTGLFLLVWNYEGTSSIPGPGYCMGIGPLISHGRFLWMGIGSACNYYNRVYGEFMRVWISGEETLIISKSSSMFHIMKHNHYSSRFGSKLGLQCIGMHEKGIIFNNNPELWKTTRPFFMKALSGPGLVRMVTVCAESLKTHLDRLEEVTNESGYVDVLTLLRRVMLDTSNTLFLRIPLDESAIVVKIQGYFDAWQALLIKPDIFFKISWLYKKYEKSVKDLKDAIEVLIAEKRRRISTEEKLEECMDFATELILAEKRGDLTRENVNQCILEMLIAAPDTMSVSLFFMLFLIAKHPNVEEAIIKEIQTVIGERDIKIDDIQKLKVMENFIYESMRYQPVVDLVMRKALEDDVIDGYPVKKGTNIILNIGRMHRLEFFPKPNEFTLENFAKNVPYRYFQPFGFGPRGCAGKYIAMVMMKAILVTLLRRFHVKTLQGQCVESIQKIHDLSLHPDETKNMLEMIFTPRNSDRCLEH
Sequence of human AKT serine/threonine Kinase 2 (AKT2), AKT2 (gene 208) (P31751 whole entry, looked up): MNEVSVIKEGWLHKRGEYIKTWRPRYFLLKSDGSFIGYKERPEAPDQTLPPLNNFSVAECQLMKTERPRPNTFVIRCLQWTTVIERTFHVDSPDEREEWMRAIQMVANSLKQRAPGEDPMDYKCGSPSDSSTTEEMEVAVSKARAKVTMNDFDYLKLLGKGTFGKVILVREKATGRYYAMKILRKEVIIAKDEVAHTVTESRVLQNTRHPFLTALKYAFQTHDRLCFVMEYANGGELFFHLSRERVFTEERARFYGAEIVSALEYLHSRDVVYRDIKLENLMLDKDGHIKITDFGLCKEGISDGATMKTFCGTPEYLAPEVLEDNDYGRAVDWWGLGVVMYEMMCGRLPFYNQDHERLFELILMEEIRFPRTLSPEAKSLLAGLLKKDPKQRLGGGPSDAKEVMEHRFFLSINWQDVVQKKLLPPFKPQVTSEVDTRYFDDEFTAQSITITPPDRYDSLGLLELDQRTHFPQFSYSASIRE
Sequence of human Caspase 4 (CASP4), CASP4 (gene 837) (P49662 whole entry, looked up): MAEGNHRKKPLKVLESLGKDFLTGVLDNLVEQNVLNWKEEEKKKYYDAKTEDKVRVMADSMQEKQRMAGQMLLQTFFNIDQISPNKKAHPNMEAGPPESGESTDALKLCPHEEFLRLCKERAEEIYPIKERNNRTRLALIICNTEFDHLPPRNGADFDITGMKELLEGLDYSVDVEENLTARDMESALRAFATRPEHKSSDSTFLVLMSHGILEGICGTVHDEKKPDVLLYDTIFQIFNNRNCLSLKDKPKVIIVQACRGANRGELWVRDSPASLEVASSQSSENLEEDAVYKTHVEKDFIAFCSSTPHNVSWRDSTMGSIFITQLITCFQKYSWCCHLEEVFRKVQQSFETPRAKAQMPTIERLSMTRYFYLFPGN
Sequence of human Beta-secretase (BACE), BACE1 (gene 23621) (P56817 whole entry, looked up): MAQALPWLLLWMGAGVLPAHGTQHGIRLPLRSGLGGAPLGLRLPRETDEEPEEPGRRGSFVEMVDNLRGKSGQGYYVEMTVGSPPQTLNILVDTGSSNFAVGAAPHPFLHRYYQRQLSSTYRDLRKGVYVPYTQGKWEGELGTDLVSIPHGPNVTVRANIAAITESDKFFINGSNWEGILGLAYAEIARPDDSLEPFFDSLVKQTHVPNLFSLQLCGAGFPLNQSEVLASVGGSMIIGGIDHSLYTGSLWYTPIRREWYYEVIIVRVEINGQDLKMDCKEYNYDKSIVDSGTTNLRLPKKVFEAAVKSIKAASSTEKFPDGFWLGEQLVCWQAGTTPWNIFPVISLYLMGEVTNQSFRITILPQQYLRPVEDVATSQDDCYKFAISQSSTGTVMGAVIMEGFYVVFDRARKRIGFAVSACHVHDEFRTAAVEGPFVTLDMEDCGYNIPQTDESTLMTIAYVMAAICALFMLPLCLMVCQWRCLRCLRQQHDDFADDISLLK

Nc1cccc(N)c1
inactive: [1] | [2] | [3] | [4]

CC(C)(O)c1coc(S(=O)(=O)NC(=O)Nc2c3c(cc4c2CCC4)CCC3)c1
inactive: [1] | [2] | [3] | [4] | [5]
active: [6] 6.39 µM | [7] 16 µM | [8] 13.4 µM | [9] 10 µM

O=C1CCCCCN1
inactive: [1] | [2] | [3] | [4]

CCNc1ccccc1
inactive: [1] | [2] | [3] | [4]

CC(C)=CCC/C(C)=C\CO
inactive: [1] | [2] | [3] | [4]

CCOCCO
inactive: [1] | [2] | [3] | [4] | [10]

Cc1[nH]cnc1C[C@H]1CCc2c(C)c3ccccc3n2C1=O
active: [1] 30.7 µM | [2] 24.7 µM | [3] 31 µM | [4] 26.8 µM | [5] 3.83 µM | [6] 4.01 µM | [7] 1.78 µM | [11] 3.98 µM | [8] 1.77 µM | [9] 0.636 µM

CC(C)=CCCC(C)CCO (configuration not stated)
inactive: [1] | [2] | [3] | [4] | [5] | [9]

Oc1ccc2c(c1)-c1ccccc1C2
inactive: [1] | [2] | [3] | [12]
active: [4] 20 µM | [5] 6.18 µM | [7] 0.691 µM | [8] 3.72 µM | [9] 5.99 µM | [13] 36.1 µM

Cc1c(-c2cccnc2)c2ccccc2n1CCCCC(=O)O
active: [3] 20 µM | [5] 4.39 µM | [7] 13.9 µM
inactive: [1] | [2] | [4] | [14]

CN(C)c1ccc(N=NS(=O)(=O)O)cc1
active: [3] 19 µM | [15] 12 µM
inactive: [1] | [2] | [4] | [16]

COCCOc1cc2cc(C(=O)NC3CCN(C(C)C)CC3)n(CC(=O)Nc3ccc(Cl)cn3)c2cn1
inactive: [1] | [2] | [3] | [4]

CCCC(=O)OCC
inactive: [1] | [2] | [3] | [4]

CCc1cc(SCc2sc(-c3ccc(C(F)(F)F)cc3)nc2CN2CCN(c3ccc(OC)cc3)CC2)ccc1OCC(=O)O
inactive: [5] | [8] | [12] | [16]
active: [1] 21.5 µM | [2] 20 µM | [3] 9.97 µM | [4] 14.2 µM | [13] 2.35 µM

CCCCCCc1ccc(O)cc1O
active: [15] 4.09 µM | [6] 4.64 µM

O=C(O)c1cc(N=Nc2ccc(S(=O)(=O)Nc3ccccn3)cc2)ccc1O
inactive: [5]

Nc1ccc(Nc2ccccc2)cc1
active: [6] 4.35 µM

CC(C)CCCCCCCOC(=O)CCCCC(=O)OCCCCCCCC(C)C
inactive: [17]

CC[C@H](C)C(=O)O[C@H]1C[C@@H](C)C=C2C=C[C@H](C)[C@H](CC[C@@H]3C[C@@H](O)CC(=O)O3)[C@H]21
inactive: [17]
